± gives the standard deviation of the averaged measurements. About 6,500 targets were measured; listed, in parts, are those with the largest changes and a random draw of the rest.

Compound in this experiment: Nc1ncnc2c1ncn2[C@@H]1O[C@H](COP(=O)(O)OP(=O)(O)OP(=O)(O)O)[C@@H](O)[C@H]1O [adenosine triphosphate]
The experiment is described as follows: NP40-soluble protein abundance relative to vehicle (solubility fold change) (ratio); higher = more soluble protein in presence of ATP. The method in brief:
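Jurkat crude lysate prepared with a Dounce homogeniser was treated at eight concentrations spanning 0.1 to 10 mM, 10 min at room temperature then 3 min at 37 °C. Solubilisation with 0.8% NP40 and benzonase and ultracentrifugation preceded TMT labelling of the supernatant for LC-MS/MS. Fold change against the detergent-processed vehicle was determined per replicate from vsn-normalised intensities, across three independent experiments.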

Chain of UniProt P19623 (P19623 whole entry): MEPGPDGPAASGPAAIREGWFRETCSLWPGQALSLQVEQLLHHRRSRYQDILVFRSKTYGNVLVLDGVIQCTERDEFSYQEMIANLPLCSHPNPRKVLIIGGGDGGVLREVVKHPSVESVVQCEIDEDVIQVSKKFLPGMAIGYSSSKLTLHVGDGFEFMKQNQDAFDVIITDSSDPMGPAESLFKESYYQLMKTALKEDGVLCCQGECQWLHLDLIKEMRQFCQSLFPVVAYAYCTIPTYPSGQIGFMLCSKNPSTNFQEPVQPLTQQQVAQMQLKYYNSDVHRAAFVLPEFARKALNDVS
Chain of UniProt O94906 (O94906 whole entry): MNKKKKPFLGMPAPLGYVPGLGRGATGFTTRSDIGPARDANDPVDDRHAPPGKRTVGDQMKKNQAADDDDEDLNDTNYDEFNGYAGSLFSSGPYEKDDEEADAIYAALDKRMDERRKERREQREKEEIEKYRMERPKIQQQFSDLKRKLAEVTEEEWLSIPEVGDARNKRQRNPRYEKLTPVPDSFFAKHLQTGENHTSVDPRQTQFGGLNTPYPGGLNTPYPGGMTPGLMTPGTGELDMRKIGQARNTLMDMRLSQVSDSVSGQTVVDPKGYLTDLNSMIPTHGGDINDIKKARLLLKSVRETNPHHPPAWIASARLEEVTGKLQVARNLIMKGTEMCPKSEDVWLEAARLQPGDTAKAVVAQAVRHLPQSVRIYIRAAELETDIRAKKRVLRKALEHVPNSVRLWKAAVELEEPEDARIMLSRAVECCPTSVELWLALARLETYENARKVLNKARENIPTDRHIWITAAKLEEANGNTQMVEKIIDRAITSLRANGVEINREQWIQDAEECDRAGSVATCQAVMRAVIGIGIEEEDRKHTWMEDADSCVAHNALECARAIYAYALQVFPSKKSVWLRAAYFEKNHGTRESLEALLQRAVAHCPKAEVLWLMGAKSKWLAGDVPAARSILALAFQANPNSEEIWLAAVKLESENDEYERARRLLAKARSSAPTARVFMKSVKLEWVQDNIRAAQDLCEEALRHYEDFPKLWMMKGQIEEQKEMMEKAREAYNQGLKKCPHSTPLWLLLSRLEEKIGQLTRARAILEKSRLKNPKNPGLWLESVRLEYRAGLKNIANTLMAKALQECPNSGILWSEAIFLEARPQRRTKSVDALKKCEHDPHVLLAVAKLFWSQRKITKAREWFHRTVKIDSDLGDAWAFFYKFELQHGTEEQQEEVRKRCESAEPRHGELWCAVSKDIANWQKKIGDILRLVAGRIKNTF
Chain of UniProt P61204 (P61204 whole entry): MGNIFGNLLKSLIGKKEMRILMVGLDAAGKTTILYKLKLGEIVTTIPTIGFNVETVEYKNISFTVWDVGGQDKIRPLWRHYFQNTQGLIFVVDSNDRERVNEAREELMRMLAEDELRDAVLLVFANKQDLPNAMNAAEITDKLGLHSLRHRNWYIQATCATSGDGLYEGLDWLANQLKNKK
Chain of UniProt P26368 (P26368 whole entry): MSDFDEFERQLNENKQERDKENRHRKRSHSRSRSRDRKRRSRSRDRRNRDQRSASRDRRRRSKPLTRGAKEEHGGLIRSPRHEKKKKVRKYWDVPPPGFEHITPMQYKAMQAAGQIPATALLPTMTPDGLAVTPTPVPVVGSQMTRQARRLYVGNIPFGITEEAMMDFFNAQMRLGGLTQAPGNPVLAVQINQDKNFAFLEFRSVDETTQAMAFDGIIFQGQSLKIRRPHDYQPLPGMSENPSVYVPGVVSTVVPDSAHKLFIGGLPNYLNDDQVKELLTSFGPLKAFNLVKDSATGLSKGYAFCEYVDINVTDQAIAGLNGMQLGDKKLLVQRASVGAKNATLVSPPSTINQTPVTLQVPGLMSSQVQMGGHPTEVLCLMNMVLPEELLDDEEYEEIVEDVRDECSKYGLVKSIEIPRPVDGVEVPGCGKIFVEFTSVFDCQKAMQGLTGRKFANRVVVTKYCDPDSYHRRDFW
Chain of UniProt P23434 (P23434 whole entry): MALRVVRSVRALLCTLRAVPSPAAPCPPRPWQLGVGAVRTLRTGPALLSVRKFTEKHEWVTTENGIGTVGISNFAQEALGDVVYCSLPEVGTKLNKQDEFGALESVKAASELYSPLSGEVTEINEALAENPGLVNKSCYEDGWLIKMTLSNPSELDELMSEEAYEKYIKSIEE
Chain of UniProt Q01196 (Q01196 whole entry): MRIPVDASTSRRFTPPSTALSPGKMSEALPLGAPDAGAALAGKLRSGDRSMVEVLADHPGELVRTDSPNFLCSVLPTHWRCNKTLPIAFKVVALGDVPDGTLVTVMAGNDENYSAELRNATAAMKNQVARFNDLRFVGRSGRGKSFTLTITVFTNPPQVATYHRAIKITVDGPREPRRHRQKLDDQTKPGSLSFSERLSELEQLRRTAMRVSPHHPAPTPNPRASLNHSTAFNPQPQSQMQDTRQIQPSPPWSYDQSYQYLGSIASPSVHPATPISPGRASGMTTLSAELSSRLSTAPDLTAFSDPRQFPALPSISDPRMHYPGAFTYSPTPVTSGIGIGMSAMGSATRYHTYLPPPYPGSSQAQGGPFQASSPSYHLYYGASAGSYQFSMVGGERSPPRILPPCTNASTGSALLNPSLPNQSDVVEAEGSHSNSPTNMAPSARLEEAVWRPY
Chain of UniProt Q01082 (Q01082 whole entry): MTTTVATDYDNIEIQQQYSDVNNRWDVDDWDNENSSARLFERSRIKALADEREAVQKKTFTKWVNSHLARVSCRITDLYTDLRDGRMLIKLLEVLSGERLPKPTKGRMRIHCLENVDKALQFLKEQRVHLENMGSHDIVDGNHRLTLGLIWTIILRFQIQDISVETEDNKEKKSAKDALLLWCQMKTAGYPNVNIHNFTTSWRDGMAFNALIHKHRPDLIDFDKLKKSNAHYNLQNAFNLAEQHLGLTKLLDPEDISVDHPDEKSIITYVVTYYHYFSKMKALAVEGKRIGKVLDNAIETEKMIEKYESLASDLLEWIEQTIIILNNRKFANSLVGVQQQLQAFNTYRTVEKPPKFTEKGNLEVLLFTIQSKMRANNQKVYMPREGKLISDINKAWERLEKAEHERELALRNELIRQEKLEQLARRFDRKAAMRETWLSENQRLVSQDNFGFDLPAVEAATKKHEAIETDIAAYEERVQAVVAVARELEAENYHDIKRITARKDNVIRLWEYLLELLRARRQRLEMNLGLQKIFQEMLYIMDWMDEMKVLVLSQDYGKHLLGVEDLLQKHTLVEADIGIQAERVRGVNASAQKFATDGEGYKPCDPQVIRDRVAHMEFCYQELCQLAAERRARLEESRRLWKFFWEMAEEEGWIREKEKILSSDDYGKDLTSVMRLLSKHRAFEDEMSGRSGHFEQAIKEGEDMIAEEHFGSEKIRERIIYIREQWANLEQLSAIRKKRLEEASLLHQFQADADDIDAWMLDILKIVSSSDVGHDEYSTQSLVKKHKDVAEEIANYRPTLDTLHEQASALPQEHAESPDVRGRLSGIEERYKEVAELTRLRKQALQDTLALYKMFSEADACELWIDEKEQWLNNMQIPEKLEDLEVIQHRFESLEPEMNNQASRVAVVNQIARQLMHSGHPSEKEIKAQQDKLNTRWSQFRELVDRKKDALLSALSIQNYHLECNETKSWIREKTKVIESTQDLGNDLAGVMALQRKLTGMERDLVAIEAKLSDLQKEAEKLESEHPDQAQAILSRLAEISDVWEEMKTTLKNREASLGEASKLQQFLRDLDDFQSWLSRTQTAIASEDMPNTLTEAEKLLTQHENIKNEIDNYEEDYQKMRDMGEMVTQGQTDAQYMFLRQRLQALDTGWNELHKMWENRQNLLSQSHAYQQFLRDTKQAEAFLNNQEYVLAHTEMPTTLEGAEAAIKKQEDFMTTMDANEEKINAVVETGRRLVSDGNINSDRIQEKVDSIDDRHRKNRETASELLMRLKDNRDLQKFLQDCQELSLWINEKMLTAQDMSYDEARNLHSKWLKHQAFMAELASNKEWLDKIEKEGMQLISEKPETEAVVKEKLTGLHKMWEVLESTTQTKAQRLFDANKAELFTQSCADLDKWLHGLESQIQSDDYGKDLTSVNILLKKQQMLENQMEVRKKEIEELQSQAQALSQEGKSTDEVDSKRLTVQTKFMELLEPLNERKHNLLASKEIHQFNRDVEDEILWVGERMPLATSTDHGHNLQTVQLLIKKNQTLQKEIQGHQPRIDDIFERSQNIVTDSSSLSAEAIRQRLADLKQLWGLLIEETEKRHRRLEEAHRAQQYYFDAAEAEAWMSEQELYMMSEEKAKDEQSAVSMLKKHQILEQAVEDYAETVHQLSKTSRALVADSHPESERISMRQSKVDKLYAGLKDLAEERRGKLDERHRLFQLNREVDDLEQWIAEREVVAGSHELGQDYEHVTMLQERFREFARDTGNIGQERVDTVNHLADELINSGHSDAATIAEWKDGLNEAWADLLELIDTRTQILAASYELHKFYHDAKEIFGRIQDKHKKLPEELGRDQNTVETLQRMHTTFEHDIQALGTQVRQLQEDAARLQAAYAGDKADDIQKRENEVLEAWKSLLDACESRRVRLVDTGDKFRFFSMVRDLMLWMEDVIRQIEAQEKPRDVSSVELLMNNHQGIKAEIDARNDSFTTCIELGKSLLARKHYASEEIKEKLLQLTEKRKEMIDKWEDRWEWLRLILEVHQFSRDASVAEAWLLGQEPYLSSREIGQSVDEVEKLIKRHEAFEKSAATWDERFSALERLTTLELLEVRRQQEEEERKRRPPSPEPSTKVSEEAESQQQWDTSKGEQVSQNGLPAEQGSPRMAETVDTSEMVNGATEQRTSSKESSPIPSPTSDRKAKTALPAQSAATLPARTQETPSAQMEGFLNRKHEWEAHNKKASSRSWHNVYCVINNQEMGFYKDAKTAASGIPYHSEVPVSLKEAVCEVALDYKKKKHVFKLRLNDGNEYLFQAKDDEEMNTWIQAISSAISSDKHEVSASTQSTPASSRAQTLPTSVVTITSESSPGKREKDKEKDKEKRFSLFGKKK
Chain of UniProt P56381 (P56381 whole entry): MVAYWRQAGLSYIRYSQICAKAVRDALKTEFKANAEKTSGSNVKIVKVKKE
Chain of UniProt P63218 (P63218 whole entry): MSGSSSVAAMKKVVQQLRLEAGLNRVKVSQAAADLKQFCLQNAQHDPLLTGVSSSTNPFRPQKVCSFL

As for MRPS25 (UniProt P82663), the NP40-soluble protein abundance (concentration: 1mM) amounted to 0.942 ± 0.092; the NP40-soluble protein abundance (concentration: 2mM) worked out at 0.951 ± 0.066; the NP40-soluble protein abundance (concentration: 4mM) came out at 0.96 ± 0.043; the NP40-soluble protein abundance (concentration: 6mM) worked out at 0.881 ± 0.09; the NP40-soluble protein abundance (concentration: 8mM) was found to be 0.915 ± 0.081; the NP40-soluble protein abundance (concentration: 10mM) was 0.928 ± 0.078.

For the target UniProt P50750-2|P50750, the NP40-soluble protein abundance (concentration: 1mM) was found to be 1.18 ± 0.047; the NP40-soluble protein abundance (concentration: 2mM) was determined as 1.26 ± 0.047; the NP40-soluble protein abundance (concentration: 4mM) was 1.38 ± 0.018; the NP40-soluble protein abundance (concentration: 6mM) is 1.47 ± 0.13; the NP40-soluble protein abundance (concentration: 8mM) was 1.64 ± 0.058; the NP40-soluble protein abundance (concentration: 10mM) amounted to 1.7 ± 0.1.

As to SFPQ (UniProt P23246), the NP40-soluble protein abundance reads like this: (concentration: 1mM) 1.125 ± 0.0082; (concentration: 2mM) 1.302 ± 0.0053; (concentration: 4mM) 1.67 ± 0.042; (concentration: 6mM) 1.72 ± 0.18; (concentration: 8mM) 1.81 ± 0.11; (concentration: 10mM) 1.68 ± 0.17.

As for UniProt P56381, the NP40-soluble protein abundance by setting is: (concentration: 1mM) 2.11 ± 1.8; (concentration: 2mM) 0.927 ± 0.037; (concentration: 4mM) 0.827 ± 0.014; (concentration: 6mM) 1.2 ± 0.39; (concentration: 8mM) 0.93 ± 0.067; (concentration: 10mM) 0.875 ± 0.046.

With UniProt P26639, the NP40-soluble protein abundance (concentration: 1mM) stood at 1 ± 0.1; the NP40-soluble protein abundance (concentration: 2mM) is 0.988 ± 0.075; the NP40-soluble protein abundance (concentration: 4mM) was 0.95 ± 0.078; the NP40-soluble protein abundance (concentration: 6mM) is 0.928 ± 0.11; the NP40-soluble protein abundance (concentration: 8mM) worked out at 0.989 ± 0.054; the NP40-soluble protein abundance (concentration: 10mM) is 0.949 ± 0.042.

Regarding UniProt P26368|P26368-2, the NP40-soluble protein abundance is, setting by setting: (concentration: 1mM) 1.96 ± 0.078; (concentration: 2mM) 1.99 ± 0.078; (concentration: 4mM) 2.01 ± 0.076; (concentration: 6mM) 2.06 ± 0.032; (concentration: 8mM) 2.11 ± 0.079; (concentration: 10mM) 2.09 ± 0.12.

As for UniProt P63218, the NP40-soluble protein abundance (concentration: 1mM) worked out at 0.812 ± 0.15; the NP40-soluble protein abundance (concentration: 2mM) worked out at 0.735 ± 0.17; the NP40-soluble protein abundance (concentration: 4mM) amounted to 0.799 ± 0.22; the NP40-soluble protein abundance (concentration: 6mM) was determined as 0.72 ± 0.12; the NP40-soluble protein abundance (concentration: 8mM) was determined as 0.77 ± 0.16; the NP40-soluble protein abundance (concentration: 10mM) was determined as 0.678 ± 0.18.

As for LSM11 (UniProt P83369), the NP40-soluble protein abundance is 1.32 ± 0.26 (concentration: 1mM); 1.26 ± 0.15 (concentration: 2mM); 1.4 ± 0.17 (concentration: 4mM); 1.62 ± 0.32 (concentration: 6mM); 1.46 ± 0.2 (concentration: 8mM); 1.69 ± 0.4 (concentration: 10mM).

As to GCSH (UniProt P23434), the NP40-soluble protein abundance (concentration: 1mM) came to 0.985 ± 0.048; the NP40-soluble protein abundance (concentration: 2mM) turned out to be 0.971 ± 0.024; the NP40-soluble protein abundance (concentration: 4mM) was 0.986 ± 0.051; the NP40-soluble protein abundance (concentration: 6mM) is 1.03 ± 0.05; the NP40-soluble protein abundance (concentration: 8mM) amounted to 0.915 ± 0.051; the NP40-soluble protein abundance (concentration: 10mM) was 0.927 ± 0.092.

Consider UniProt P25398, for which the NP40-soluble protein abundance is 0.879 ± 0.058 (concentration: 1mM); 0.861 ± 0.073 (concentration: 2mM); 0.813 ± 0.071 (concentration: 4mM); 0.817 ± 0.087 (concentration: 6mM); 0.761 ± 0.043 (concentration: 8mM); 0.779 ± 0.061 (concentration: 10mM).

Regarding VAMP7 (UniProt P51809), the NP40-soluble protein abundance (concentration: 1mM) was 0.955 ± 0.046; the NP40-soluble protein abundance (concentration: 2mM) turned out to be 0.958 ± 0.05; the NP40-soluble protein abundance (concentration: 4mM) is 0.938 ± 0.028; the NP40-soluble protein abundance (concentration: 6mM) was 0.894 ± 0.1; the NP40-soluble protein abundance (concentration: 8mM) worked out at 0.943 ± 0.044; the NP40-soluble protein abundance (concentration: 10mM) was determined as 0.945 ± 0.044.

With SRM (UniProt P19623), the NP40-soluble protein abundance worked out at 1.03 ± 0.12 (concentration: 1mM); 1.01 ± 0.1 (concentration: 2mM); 1 ± 0.083 (concentration: 4mM); 0.929 ± 0.12 (concentration: 6mM); 0.998 ± 0.071 (concentration: 8mM); 0.997 ± 0.068 (concentration: 10mM).

As to “UniProt P21675|P21675-12|P21675-2|P21675-3|P21675-4|P21675-5|P21675-6|P21675-7|P21675-9”, the NP40-soluble protein abundance came to 1.11 ± 0.067 (concentration: 1mM); 1.11 ± 0.048 (concentration: 2mM); 1.11 ± 0.066 (concentration: 4mM); 1.15 ± 0.14 (concentration: 6mM); 1.2 ± 0.079 (concentration: 8mM); 1.19 ± 0.091 (concentration: 10mM).

Regarding UniProt Q03933-2|Q03933, the NP40-soluble protein abundance (concentration: 1mM) was found to be 0.912 ± 0.029; the NP40-soluble protein abundance (concentration: 2mM) is 1.05 ± 0.065; the NP40-soluble protein abundance (concentration: 4mM) was found to be 1.05 ± 0.2; the NP40-soluble protein abundance (concentration: 6mM) stood at 1.09 ± 0.17; the NP40-soluble protein abundance (concentration: 8mM) was 1.04 ± 0.048; the NP40-soluble protein abundance (concentration: 10mM) came out at 1.01 ± 0.051.

In the case of UniProt Q01543|Q01543-3|Q01543-2, the NP40-soluble protein abundance by setting is: (concentration: 1mM) 0.989 ± 0.05; (concentration: 2mM) 0.997 ± 0.013; (concentration: 4mM) 0.996 ± 0.032; (concentration: 6mM) 1.01 ± 0.048; (concentration: 8mM) 0.969 ± 0.033; (concentration: 10mM) 0.9608 ± 0.0033.

For the target ARF3 (UniProt P61204), the NP40-soluble protein abundance (concentration: 1mM) stood at 1.05 ± 0.21; the NP40-soluble protein abundance (concentration: 2mM) came out at 1.01 ± 0.17; the NP40-soluble protein abundance (concentration: 4mM) came to 1.04 ± 0.13; the NP40-soluble protein abundance (concentration: 6mM) was determined as 0.961 ± 0.23; the NP40-soluble protein abundance (concentration: 8mM) is 1.05 ± 0.073; the NP40-soluble protein abundance (concentration: 10mM) came to 0.996 ± 0.08.

On to UniProt Q01196|Q01196-8|Q01196-2, for which the NP40-soluble protein abundance by setting is: (concentration: 1mM) 1.07 ± 0.026; (concentration: 2mM) 1.08 ± 0.024; (concentration: 4mM) 1.11 ± 0.016; (concentration: 6mM) 1.17 ± 0.034; (concentration: 8mM) 1.15 ± 0.028; (concentration: 10mM) 1.21 ± 0.034.

Take UniProt O96028|O96028-3|O96028-5: the NP40-soluble protein abundance amounted to 1.31 ± 0.054 (concentration: 1mM); 1.45 ± 0.072 (concentration: 2mM); 1.54 ± 0.11 (concentration: 4mM); 1.62 ± 0.12 (concentration: 6mM); 1.62 ± 0.12 (concentration: 8mM); 1.74 ± 0.18 (concentration: 10mM).

As for CTBS (UniProt Q01459), the NP40-soluble protein abundance came out at 0.951 ± 0.04 (concentration: 1mM); 0.98 ± 0.028 (concentration: 2mM); 0.939 ± 0.038 (concentration: 4mM); 0.957 ± 0.038 (concentration: 6mM); 0.932 ± 0.032 (concentration: 8mM); 0.955 ± 0.013 (concentration: 10mM).

Take PRPF6 (UniProt O94906): the NP40-soluble protein abundance was found to be 1.31 ± 0.017 (concentration: 1mM); 1.5 ± 0.12 (concentration: 2mM); 1.79 ± 0.13 (concentration: 4mM); 1.97 ± 0.2 (concentration: 6mM); 2.18 ± 0.15 (concentration: 8mM); 2.36 ± 0.21 (concentration: 10mM).

Turning to UniProt Q01082|Q01082-3, the NP40-soluble protein abundance came to 0.887 ± 0.029 (concentration: 1mM); 0.899 ± 0.014 (concentration: 2mM); 0.928 ± 0.03 (concentration: 4mM); 1.05 ± 0.037 (concentration: 6mM); 1.04 ± 0.06 (concentration: 8mM); 1.07 ± 0.048 (concentration: 10mM).

(Values after the supplement of paper PMC6411743.)
